{"source": "PubChem BioAssay (NCATS)", "key": {"[1]": {"target": "Cytochrome P450 3A4 (Homo sapiens) (UniProt P08684)", "sequence (P08684 whole entry, looked up)": "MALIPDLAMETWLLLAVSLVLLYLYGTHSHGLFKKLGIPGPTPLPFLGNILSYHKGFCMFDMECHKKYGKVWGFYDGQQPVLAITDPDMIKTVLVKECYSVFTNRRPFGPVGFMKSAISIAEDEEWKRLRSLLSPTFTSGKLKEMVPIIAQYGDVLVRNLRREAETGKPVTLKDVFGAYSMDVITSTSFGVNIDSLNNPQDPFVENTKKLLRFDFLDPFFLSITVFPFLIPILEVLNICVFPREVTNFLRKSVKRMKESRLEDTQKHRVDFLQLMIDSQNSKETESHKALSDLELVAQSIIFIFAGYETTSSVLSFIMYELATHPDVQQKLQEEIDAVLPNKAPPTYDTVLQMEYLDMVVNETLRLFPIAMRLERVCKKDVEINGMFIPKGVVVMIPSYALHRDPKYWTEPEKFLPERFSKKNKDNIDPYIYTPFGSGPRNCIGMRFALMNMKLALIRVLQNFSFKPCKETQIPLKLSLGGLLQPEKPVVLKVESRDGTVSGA", "test": "qHTS Assay for Inhibitors and Substrates of Cytochrome P450 3A4 (AID 884); also: nearly all actives have a fitted effect of over 50% in size; also: potency is read from the fitted curve at half-maximal effect", "in_short": "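20 nM human CYP3A4 with 25 uM Luciferin-PPXE (at KM) in 200 mM KPO4, preincubated 10 min with compound; NADPH regeneration started a 60 min RT reaction. Luciferin detected by luminescence, normalized to 57 uM ketoconazole as full inhibition.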"}, "[2]": {"target": "Guanine nucleotide-binding protein G(i) subunit alpha-1 (Homo sapiens) (UniProt P63096)", "sequence (P63096 whole entry, looked up)": "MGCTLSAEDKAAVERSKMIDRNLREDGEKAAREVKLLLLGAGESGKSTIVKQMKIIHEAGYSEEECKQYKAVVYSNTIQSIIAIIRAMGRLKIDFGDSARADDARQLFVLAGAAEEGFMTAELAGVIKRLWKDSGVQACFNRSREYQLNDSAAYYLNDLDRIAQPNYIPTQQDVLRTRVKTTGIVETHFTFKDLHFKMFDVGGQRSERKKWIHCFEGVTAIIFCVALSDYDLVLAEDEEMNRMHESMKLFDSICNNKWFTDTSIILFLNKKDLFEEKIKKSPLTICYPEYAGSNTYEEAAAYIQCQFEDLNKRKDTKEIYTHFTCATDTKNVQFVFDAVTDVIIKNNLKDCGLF", "test": "qHTS Assay for Inhibitors of RGS12 GoLoco Motif Activity (Green Fluorophore) (AID 879);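 also: negative values mean loss of peptide binding seen as reduced polarization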", "in_short": "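Fluorescence polarization assay: 50 nM Gαi1 with 10 nM FITC-labeled RGS12 GoLoco peptide in 10 mM Tris pH 7.5, 150 mM NaCl, 0.1 mM GDP, 0.05% NP40, 10 min at room temperature with compound.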"}, "[3]": {"test": "qHTS Assay for Identification of Small Molecule Agonists for Thrombopoietin (TPO) Signaling Pathway (AID 917)", "in_short": "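Activators of TPO signaling were sought in murine Ba/F3 cells transfected with the human receptor, using a luciferase gene driven by the Glycoprotein IIb promoter; 24-hr compound exposure at 37 C alongside 26 pM TPO, in IL-3-free medium.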"}, "[4]": {"target": "Pyruvate kinase (Leishmania mexicana) (UniProt Q27686)", "sequence (Q27686 2-499 E452W)": "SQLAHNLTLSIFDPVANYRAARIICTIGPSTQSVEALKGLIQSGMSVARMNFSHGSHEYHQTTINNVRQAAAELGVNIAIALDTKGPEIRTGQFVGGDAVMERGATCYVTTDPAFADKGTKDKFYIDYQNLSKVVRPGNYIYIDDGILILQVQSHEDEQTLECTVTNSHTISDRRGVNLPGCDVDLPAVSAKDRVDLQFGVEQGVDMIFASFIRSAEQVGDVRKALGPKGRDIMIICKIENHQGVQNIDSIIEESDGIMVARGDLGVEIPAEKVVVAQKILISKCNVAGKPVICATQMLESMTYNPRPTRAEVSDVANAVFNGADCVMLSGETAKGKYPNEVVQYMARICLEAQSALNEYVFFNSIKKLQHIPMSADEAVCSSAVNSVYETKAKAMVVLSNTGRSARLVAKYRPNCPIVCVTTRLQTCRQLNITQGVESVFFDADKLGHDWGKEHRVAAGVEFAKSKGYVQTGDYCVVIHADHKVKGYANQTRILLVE", "test": "qHTS Validation Assay for Inhibitors of Leishmania Mexicana Pyruvate Kinase (AID 945)", "in_short": "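qHTS eight-point titrations against 0.2 nM LmPYK (E451W) in imidazole buffer pH 7.2 with 0.5 mM PEP, 0.1 mM ADP; 1 h, room temperature. Readout: PKLight luminescence, normalized to neutral DMSO wells.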"}, "[5]": {"target": "Pyruvate kinase PKM (Homo sapiens) (UniProt P14618)", "sequence (P14618 whole entry, looked up)": "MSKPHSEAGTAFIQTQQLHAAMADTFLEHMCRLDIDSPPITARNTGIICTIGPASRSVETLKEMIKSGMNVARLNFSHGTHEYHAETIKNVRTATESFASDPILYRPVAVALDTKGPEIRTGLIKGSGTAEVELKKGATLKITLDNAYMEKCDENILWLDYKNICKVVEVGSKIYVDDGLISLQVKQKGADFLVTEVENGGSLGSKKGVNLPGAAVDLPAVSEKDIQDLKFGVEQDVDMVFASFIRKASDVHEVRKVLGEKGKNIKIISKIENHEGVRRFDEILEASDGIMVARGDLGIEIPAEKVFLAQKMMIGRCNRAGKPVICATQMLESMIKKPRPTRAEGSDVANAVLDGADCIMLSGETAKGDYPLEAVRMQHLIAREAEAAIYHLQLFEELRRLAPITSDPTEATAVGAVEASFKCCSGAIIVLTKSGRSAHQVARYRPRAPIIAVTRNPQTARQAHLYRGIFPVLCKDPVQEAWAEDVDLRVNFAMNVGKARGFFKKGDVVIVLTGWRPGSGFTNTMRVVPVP", "test": "qHTS Assay for Activators of Human Muscle Pyruvate Kinase (AID 954; active = well fitted curve in the direction sought with a large enough effect, not every such curve was filed as active)", "in_short": "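Reaction: 0.1 nM purified PKM2 with 0.5 mM phosphoenolpyruvate and 0.1 mM ADP, room temperature, 1 h. Readout: luciferase-based ATP luminescence after stop reagent. Activators judged against a 0.3 nM enzyme column.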"}, "[6]": {"target": "Alpha-galactosidase A (Homo sapiens) (UniProt P06280)", "sequence (P06280 whole entry, looked up)": "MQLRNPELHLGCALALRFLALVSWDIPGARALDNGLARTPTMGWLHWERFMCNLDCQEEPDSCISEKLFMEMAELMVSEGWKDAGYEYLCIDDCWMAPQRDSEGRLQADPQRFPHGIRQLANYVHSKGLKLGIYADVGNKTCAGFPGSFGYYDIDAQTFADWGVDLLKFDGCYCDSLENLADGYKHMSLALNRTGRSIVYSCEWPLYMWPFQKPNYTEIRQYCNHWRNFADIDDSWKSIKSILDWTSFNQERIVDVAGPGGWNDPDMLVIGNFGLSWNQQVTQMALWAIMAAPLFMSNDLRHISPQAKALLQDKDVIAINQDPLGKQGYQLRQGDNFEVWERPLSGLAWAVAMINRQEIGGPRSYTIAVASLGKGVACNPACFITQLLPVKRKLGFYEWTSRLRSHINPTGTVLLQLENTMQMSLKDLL", "test": "Counterscreen for Glucocerebrosidase Inhibitors: qHTS Assay for Human alpha-Galactosidase at pH 4.5 (AID 992)", "in_short": "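Concentration-response curves (0.7 nM to 77 uM final) were modeled with the Hill equation to give AC50. Reactions: 2 nM enzyme, 80 uM fluorogenic alpha-galactoside, pH 4.5 citric acid buffer, 20 min, room temperature.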"}, "[7]": {"target": "alpha-glucosidase (Oryza sativa, rice) (UniProt Q653V4)", "test": "Counterscreen for Glucocerebrosidase Inhibitors: qHTS Assay for Rice alpha-Glucosidase at pH 5.0 (AID 997)", "in_short": "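Rice alpha-glucosidase (4 nM final) with 400 uM 4-methylumbelliferyl-alpha-D-glucopyranoside in citrate buffer pH 5.0, 20 min at room temperature, stopped at pH 10; fluorescence 365/440 nm, compounds 0.7 nM–77 uM, AC50 from Hill fits.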"}, "[8]": {"test": "qHTS Assay for Identification of Small Molecule Antagonists for NFkB Signaling Pathway (AID 895; active = well fitted inhibition curve with a large enough effect in the signal ratio, with a control signal flat, not every such curve was filed as active; the % refers to the signal ratio)", "in_short": "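NFkB-bla ME-180 cervical carcinoma cells with beta-lactamase reporter under NFkB response element; compounds added, then TNF alpha at 10 pM final (EC50), 5 h at 37 C. LiveBLAzer substrate 2 h, room temperature; emission 460/530 nm at 405 nm excitation.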"}, "[9]": {"target": "Muscarinic acetylcholine receptor M1 (Rattus norvegicus) (UniProt P08482)", "sequence (P08482 whole entry, looked up)": "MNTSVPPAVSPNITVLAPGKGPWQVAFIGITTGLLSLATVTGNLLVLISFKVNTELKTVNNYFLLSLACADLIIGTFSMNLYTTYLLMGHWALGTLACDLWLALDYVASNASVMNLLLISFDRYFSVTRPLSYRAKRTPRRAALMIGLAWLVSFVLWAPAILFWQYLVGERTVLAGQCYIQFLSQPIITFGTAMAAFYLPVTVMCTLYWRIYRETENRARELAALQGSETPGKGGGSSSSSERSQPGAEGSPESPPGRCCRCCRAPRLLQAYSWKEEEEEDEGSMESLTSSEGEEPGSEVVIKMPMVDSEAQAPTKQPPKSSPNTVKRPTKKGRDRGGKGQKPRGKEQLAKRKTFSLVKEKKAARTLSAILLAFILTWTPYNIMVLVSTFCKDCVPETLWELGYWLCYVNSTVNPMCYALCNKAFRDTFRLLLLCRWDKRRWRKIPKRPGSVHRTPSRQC", "test": "qHTS Assay for Antagonists of Acetylcholine Muscarinic M1 Receptor: Measurement of IP-One Response (AID 944); also: nearly all actives have a fitted effect of over 75% in size", "in_short": "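Steps: plate transfected CHO-M1 cells overnight; add test compound, 10 min; add carbachol (200 nM, EC80) in stimulation buffer with LiCl; incubate 30 min; add labelled IP1 tracer and anti-IP1 antibody in lysis buffer; read HTRF after 10 min.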"}, "[10]": {"test": "qHTS Assay for Identification of Small Molecule Agonists for Hypoxia Response Element Signaling Pathway (AID 914; active = well fitted activation curve with a large enough effect in the signal ratio, with a control signal flat, not every such curve was filed as active; the % refers to the signal ratio)", "details": "ME-180 HRE-bla reporter, beta-lactamase ratio, CoCl2, 17 h; activation: stronger effect = higher value", "in_short": "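Positive modulation of EC50 CoCl2-induced hypoxia response element signaling is measured in ME-180 cells with a beta-lactamase reporter. Compounds are titrated, incubation runs 17 hours, and %Activity derives from the blue/green ratio.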"}, "[11]": {"target": "Muscarinic acetylcholine receptor M1 (Rattus norvegicus) (UniProt P08482)", "test": "qHTS Assay for Antagonists of Acetylcholine Muscarinic M1 Receptor: Kinetic Measurement of Intracellular Calcium Response (AID 943); also: series mostly up to about 35 µM; nearly all actives have a fitted effect of over 75% in size", "in_short": "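Intracellular calcium flux, recorded with Fluo-4 in a kinetic plate reader, served as signal; the response to carbachol at EC80 (100 nM final) was taken as maximal over minimal fluorescence after a 10 min compound pre-incubation in rat M1-CHO cells.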"}, "[12]": {"test": "Confirmation and Secondary Assay for Modulators of Hemoglobin Beta Chain Splicing at IVS2 654 locus (AID 910);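 also: per-well total GFP intensity by laser scanning cytometry after 2-day treatment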", "in_short": "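HeLa cells stably carrying EGFP interrupted by mutant beta-globin IVS2-654 intron (CMV-driven) were treated with compound for 2 days at 37C; corrected splicing was scored as total peak GFP intensity per well (488 nm excitation, 500-520 nm emission).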"}, "[13]": {"test": "Confirmation and Secondary Assay for Modulators of Hemoglobin Beta Chain Splicing at IVS2 705 locus (AID 930); also: series mostly up to about 46 µM", "in_short": "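First, HeLa EGFP-705 cells are seeded at 500/well in Optimem with 2% FCS and left overnight. Next, compound or DMSO is added for 2 days. Finally wells are laser-scanned and total peak GFP intensity scored.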"}}, "note": "A number with no mark means an inactive call. Results filed as inconclusive are left out. Where a call stands in place of a potency, no number is given. Activity calls are given as the source filed them. Unless noted, calls follow the shape of the dose curve; as a rule, active = well fitted curve in the direction sought with a large enough effect; inconclusive = small, poorly fitted or top-dose-only effect, or another doubt; inactive = no such curve, though single readings can be large; an effect the other way counts as inactive or inconclusive."}
{"smiles": "CN1CCc2cc3c(cc2[C@@H]1[C@@H]1OC(=O)c2c1ccc1c2OCO1)OCO3", "values": [{"measurement": "Potency", "setting": "[1]", "value": "794 nM (active)"}]}
{"smiles": "CC(C)c1c(CN(C)[C@@H](C)Cc2ccccc2)n(C)n(-c2ccccc2)c1=O", "values": [{"measurement": "Potency", "setting": "[1]", "value": "3980 nM (active)"}]}
{"smiles": "C[N+]1(C)[C@@H]2CC[C@H]1CC(OC(=O)[C@@H](CO)c1ccccc1)C2", "note": "(some centres not stated)", "values": [{"measurement": "outcome", "setting": "[2]", "value": "inactive"}, {"measurement": "outcome", "setting": "[3]", "value": "inactive"}, {"measurement": "Potency", "setting": "[4]", "value": "inactive"}, {"measurement": "outcome", "setting": "[5]", "value": "inactive"}, {"measurement": "outcome", "setting": "[6]", "value": "inactive"}, {"measurement": "outcome", "setting": "[7]", "value": "inactive"}]}
{"smiles": "C#CCN(C)[C@@H](C)Cc1ccccc1", "values": [{"measurement": "outcome", "setting": "[2]", "value": "inactive"}, {"measurement": "Potency", "setting": "[8]", "value": "inactive"}, {"measurement": "outcome", "setting": "[3]", "value": "inactive"}, {"measurement": "Potency", "setting": "[9]", "value": "inactive"}, {"measurement": "Potency", "setting": "[4]", "value": "inactive"}, {"measurement": "outcome", "setting": "[5]", "value": "inactive"}, {"measurement": "outcome", "setting": "[6]", "value": "inactive"}, {"measurement": "outcome", "setting": "[7]", "value": "inactive"}]}
{"smiles": "CCC[C@@](C)(COC(N)=O)COC(=O)NC(C)C", "values": [{"measurement": "activation", "setting": "[10]", "value": -3.35, "unit": "%"}]}
{"smiles": "CC(C)C[C@H]1C(=O)N2CCC[C@@H]2[C@@]2(O)O[C@](NC(=O)[C@@H]3C=C4c5cccc6[nH]cc(c56)C[C@@H]4N(C)C3)(C(C)C)C(=O)N12", "values": [{"measurement": "Potency", "setting": "[1]", "value": "2000 nM (active)"}]}
{"smiles": "CC(C)[C@@]1(NC(=O)[C@@H]2C[C@H]3c4cccc5[nH]cc(c45)C[C@@H]3N(C)C2)O[C@]2(O)[C@H]3CCCN3C(=O)CN2C1=O", "values": [{"measurement": "activation", "setting": "[10]", "value": 9.33, "unit": "%"}]}
{"smiles": "COc1ccc2c(c1OC)C(=O)O[C@H]2[C@H]1c2cc3c(cc2CCN1C)OCO3", "values": [{"measurement": "outcome", "setting": "[2]", "value": "inactive"}, {"measurement": "Potency", "setting": "[9]", "value": "inactive"}, {"measurement": "Potency", "setting": "[4]", "value": "inactive"}, {"measurement": "outcome", "setting": "[6]", "value": "inactive"}, {"measurement": "outcome", "setting": "[7]", "value": "inactive"}]}
{"smiles": "C[C@H](NC(C)(C)C)C(=O)c1cccc(Cl)c1", "values": [{"measurement": "outcome", "setting": "[2]", "value": "inactive"}, {"measurement": "outcome", "setting": "[3]", "value": "inactive"}, {"measurement": "Potency", "setting": "[4]", "value": "inactive"}, {"measurement": "outcome", "setting": "[5]", "value": "inactive"}, {"measurement": "outcome", "setting": "[6]", "value": "inactive"}, {"measurement": "outcome", "setting": "[7]", "value": "inactive"}]}
{"smiles": "C[C@@]12CC[C@H]3[C@@H](CC[C@@H]4C[C@H]5S[C@H]5C[C@]43C)[C@H]1CC[C@H]2O", "values": [{"measurement": "activation", "setting": "[10]", "value": 1.68, "unit": "%"}]}
{"smiles": "COc1ccc(NC(=O)N2CCC3(CC2)CCN(C(=O)Oc2ccccc2)CC3)cc1", "values": [{"measurement": "activation", "setting": "[10]", "value": -18.1, "unit": "%"}]}
{"smiles": "CN1Cc2c(ccc3c2OCO3)[C@@H]2[C@@H](O)Cc3cc4c(cc3[C@@H]21)OCO4", "values": [{"measurement": "Potency", "setting": "[1]", "value": "5010 nM (active)"}]}
{"smiles": "CS(=N)(=O)CC[C@@H](N)C(=O)O", "note": "(some centres not stated)", "values": [{"measurement": "outcome", "setting": "[2]", "value": "inactive"}, {"measurement": "outcome", "setting": "[3]", "value": "inactive"}, {"measurement": "Potency", "setting": "[11]", "value": "inactive"}, {"measurement": "Potency", "setting": "[9]", "value": "inactive"}, {"measurement": "Potency", "setting": "[4]", "value": "inactive"}, {"measurement": "outcome", "setting": "[5]", "value": "inactive"}, {"measurement": "outcome", "setting": "[6]", "value": "inactive"}, {"measurement": "outcome", "setting": "[7]", "value": "inactive"}]}
{"smiles": "C[C@]12CC[C@H](O)C[C@@H]1CC[C@H]1[C@H]2CC[C@]2(C)C(=O)CC[C@@H]12", "values": [{"measurement": "outcome", "setting": "[2]", "value": "inactive"}, {"measurement": "outcome", "setting": "[3]", "value": "inactive"}, {"measurement": "Potency", "setting": "[4]", "value": "inactive"}, {"measurement": "outcome", "setting": "[5]", "value": "inactive"}, {"measurement": "outcome", "setting": "[6]", "value": "inactive"}, {"measurement": "outcome", "setting": "[7]", "value": "inactive"}]}
{"smiles": "CNC(=O)N(C)c1nnc(C(C)(C)C)s1", "values": [{"measurement": "Potency", "setting": "[12]", "value": "inactive"}, {"measurement": "Potency", "setting": "[13]", "value": "inactive"}]}
{"smiles": "c1ccc2c(c1)[nH]c1cnccc12", "values": [{"measurement": "Potency", "setting": "[1]", "value": "inactive"}, {"measurement": "Potency", "setting": "[12]", "value": "inactive"}, {"measurement": "Potency", "setting": "[13]", "value": "inactive"}]}
